# Laboratory results from the supplement of paper PMC10849652.
# About 7,900 targets were measured; listed, in parts, are those with a hit and a random draw of the rest. About 0.6% of all pairs of compound and target were hits. Unmarked numbers belong to inactive results.
# Experiments:
# Assay in all cases: log2 fold change, soluble protein after heating vs DMSO (PISA); higher = thermal stabilisation; K562 cells, 10 uM, 30 min; active = over 0.2 and 3.5 SD of the protein, either way, in both replicates (recomputed)
# [1] = compound: COC1=CC=C(C=C1)CN2C=CC3=C2C=C(C=C3)C(=O)NO
# How it was run: (§1)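 K562 cells at 2×10^6 cells/mL were treated for 30 min with 10 μM compound, and aliquots were heated for 3 min over 48°C-58°C before pooling. Extraction used PBS with 0.5% NP-40 at 4°C, and soluble protein was the supernatant after 21,000xg for 90 min, measured by TMTpro 16plex LC-MS/MS with channel sums equalised. Thermal stability values, relative to control samples and from duplicates, are log2 fold changes.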
# filanesib = compound: CON(C)C(=O)N1N=C(c2cc(F)ccc2F)S[C@@]1(CCCN)c1ccccc1 [filanesib]
# How it was run: as §1
# zotarolimus = compound: CO[C@H]1C[C@@H]2CC[C@@H](C)[C@@](O)(O2)C(=O)C(=O)N2CCCC[C@H]2C(=O)O[C@H]([C@H](C)C[C@@H]2CC[C@H](n3cnnn3)[C@H](OC)C2)CC(=O)[C@H](C)/C=C(\C)[C@@H](O)[C@@H](OC)C(=O)[C@H](C)C[C@H](C)/C=C/C=C/C=C/1C [zotarolimus]
# How it was run: as §1
# idasanutlin = compound: COc1cc(C(=O)O)ccc1NC(=O)[C@@H]1N[C@@H](CC(C)(C)C)[C@](C#N)(c2ccc(Cl)cc2F)[C@H]1c1cccc(Cl)c1F [idasanutlin]
# How it was run: as §1
# alisertib = compound: COc1cc(Nc2ncc3c(n2)-c2ccc(Cl)cc2C(c2c(F)cccc2OC)=NC3)ccc1C(=O)O [alisertib]
# How it was run: as §1
# [2] = compound: COc1cc2nc(-c3cc(F)ccc3O)nc(N[C@@H]3CNC[C@H]3C(C)(C)O)c2cc1OC
# How it was run: as §1
# gefitinib = compound: COc1cc2ncnc(Nc3ccc(F)c(Cl)c3)c2cc1OCCCN1CCOCC1 [gefitinib]
# How it was run: as §1
# [3] = compound: COc1cccc2cc(-c3nc([C@H]4CC[C@H](C(=O)O)CC4)n4ncnc(N)c34)[nH]c12
# How it was run: as §1
# lapatinib = compound: CS(=O)(=O)CCNCc1ccc(-c2ccc3ncnc(Nc4ccc(OCc5cccc(F)c5)c(Cl)c4)c3c2)o1 [lapatinib]
# How it was run: as §1
# pictilisib = compound: CS(=O)(=O)N1CCN(Cc2cc3nc(-c4cccc5[nH]ncc45)nc(N4CCOCC4)c3s2)CC1 [pictilisib]
# How it was run: as §1
# Chain of UniProt P35611 (P35611 whole entry, looked up): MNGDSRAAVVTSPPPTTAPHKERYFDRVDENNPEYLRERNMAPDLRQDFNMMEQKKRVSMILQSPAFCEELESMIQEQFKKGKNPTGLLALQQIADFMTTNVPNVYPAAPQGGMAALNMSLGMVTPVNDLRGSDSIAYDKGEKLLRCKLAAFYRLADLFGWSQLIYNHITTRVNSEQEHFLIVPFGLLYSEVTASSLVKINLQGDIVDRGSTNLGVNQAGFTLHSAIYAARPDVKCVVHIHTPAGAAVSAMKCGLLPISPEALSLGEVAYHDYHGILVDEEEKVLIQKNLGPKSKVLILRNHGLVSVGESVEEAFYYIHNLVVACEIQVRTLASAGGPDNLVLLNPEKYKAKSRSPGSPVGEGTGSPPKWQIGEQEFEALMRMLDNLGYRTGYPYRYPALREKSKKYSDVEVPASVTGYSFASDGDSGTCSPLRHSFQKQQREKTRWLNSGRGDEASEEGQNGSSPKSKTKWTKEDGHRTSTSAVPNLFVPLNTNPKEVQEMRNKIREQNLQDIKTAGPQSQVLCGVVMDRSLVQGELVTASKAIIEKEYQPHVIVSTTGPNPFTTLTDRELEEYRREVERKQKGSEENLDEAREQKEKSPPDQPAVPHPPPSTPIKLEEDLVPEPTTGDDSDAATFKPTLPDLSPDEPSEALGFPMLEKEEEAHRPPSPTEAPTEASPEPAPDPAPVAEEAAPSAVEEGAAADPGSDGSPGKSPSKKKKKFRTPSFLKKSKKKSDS
# Chain of UniProt P35670 (P35670 whole entry, looked up): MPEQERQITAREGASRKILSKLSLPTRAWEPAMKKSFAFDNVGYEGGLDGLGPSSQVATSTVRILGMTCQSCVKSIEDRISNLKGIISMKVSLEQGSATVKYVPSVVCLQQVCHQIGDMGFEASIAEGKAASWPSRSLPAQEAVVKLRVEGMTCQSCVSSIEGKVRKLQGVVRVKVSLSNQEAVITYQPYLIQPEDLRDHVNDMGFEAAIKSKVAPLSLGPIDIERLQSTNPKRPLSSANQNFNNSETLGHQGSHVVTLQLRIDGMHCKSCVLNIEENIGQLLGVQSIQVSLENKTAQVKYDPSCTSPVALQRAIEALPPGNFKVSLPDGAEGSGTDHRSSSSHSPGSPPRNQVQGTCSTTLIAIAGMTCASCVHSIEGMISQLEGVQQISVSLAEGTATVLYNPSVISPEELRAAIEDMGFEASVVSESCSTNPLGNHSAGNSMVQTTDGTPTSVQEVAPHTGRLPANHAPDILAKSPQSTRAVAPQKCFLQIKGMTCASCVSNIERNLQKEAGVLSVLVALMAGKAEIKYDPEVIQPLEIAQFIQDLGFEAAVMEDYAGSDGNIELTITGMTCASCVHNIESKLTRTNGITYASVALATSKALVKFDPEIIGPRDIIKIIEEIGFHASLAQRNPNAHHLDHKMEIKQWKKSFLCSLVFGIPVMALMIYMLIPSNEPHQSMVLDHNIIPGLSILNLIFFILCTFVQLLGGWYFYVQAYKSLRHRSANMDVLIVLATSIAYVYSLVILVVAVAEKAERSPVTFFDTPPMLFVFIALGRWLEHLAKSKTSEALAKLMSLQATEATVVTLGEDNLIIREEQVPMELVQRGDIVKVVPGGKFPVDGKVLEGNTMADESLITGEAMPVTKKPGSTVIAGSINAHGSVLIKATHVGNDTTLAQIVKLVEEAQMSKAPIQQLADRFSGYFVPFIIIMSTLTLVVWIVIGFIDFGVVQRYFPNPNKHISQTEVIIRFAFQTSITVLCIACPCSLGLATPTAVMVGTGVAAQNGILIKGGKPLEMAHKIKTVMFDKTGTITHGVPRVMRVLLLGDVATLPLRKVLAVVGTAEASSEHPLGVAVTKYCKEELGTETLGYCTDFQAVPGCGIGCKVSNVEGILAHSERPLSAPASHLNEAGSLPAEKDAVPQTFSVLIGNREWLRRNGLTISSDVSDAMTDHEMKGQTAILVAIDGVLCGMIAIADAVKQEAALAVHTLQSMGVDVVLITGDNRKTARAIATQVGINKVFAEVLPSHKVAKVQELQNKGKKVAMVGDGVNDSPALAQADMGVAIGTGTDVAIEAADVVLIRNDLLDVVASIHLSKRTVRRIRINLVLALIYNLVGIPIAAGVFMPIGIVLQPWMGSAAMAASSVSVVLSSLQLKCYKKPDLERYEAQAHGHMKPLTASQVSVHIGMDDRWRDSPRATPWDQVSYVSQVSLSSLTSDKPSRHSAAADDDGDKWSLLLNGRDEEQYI
# Chain of UniProt Q9UBL3 (Q9UBL3 whole entry, looked up): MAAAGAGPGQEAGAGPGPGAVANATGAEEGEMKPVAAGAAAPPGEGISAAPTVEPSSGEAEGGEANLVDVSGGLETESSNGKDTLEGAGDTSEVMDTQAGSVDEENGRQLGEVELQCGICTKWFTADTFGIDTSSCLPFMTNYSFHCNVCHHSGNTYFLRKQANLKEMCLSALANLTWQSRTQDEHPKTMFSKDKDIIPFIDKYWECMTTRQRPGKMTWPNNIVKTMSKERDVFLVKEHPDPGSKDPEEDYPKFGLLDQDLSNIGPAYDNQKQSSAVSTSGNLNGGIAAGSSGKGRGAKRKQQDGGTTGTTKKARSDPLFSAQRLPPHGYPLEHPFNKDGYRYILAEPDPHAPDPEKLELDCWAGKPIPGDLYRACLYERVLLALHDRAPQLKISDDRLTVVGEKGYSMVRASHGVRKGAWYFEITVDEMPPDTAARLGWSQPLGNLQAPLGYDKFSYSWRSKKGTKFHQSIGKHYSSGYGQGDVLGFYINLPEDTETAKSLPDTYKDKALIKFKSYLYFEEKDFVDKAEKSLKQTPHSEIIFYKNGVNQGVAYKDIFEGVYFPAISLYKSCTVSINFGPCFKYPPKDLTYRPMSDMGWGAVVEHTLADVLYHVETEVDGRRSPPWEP
# Chain of UniProt P54707 (P54707 whole entry, looked up): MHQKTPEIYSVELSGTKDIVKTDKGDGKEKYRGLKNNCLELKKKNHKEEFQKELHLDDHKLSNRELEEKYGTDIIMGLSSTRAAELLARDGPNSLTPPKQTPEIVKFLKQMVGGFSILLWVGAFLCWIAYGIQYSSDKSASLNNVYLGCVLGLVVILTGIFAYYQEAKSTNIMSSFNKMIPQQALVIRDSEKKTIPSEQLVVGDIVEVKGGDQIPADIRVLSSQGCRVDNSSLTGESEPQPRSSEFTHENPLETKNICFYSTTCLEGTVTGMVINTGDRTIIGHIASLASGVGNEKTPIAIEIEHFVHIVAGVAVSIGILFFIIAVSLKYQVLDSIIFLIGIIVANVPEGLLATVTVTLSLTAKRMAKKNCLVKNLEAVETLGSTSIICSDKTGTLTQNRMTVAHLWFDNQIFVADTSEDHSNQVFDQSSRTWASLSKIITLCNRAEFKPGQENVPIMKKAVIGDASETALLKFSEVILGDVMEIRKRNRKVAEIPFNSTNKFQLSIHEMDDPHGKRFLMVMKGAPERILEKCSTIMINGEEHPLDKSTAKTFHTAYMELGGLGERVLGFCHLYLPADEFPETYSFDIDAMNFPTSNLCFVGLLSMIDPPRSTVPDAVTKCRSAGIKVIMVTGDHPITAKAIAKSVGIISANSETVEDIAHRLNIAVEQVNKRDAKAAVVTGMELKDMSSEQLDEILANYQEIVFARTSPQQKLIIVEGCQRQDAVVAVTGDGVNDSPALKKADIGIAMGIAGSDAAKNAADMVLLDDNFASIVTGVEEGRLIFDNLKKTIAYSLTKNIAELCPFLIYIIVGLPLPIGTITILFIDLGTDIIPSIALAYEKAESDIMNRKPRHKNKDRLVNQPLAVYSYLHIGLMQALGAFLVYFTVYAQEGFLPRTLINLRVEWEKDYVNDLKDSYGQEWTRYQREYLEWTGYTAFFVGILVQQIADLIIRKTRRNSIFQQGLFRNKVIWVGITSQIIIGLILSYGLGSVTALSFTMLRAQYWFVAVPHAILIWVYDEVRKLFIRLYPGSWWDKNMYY
# Chain of UniProt Q9BRQ8 (Q9BRQ8 whole entry, looked up): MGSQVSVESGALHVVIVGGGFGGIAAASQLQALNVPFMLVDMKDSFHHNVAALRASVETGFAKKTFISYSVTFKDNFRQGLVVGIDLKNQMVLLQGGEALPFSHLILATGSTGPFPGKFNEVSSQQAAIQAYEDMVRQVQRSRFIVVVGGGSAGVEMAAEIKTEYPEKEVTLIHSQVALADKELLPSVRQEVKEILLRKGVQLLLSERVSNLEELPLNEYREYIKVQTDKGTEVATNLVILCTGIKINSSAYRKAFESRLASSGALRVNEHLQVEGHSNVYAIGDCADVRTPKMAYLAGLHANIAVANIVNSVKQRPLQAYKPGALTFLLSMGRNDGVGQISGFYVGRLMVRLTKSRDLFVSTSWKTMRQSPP
# Chain of UniProt P17544 (P17544 whole entry, looked up): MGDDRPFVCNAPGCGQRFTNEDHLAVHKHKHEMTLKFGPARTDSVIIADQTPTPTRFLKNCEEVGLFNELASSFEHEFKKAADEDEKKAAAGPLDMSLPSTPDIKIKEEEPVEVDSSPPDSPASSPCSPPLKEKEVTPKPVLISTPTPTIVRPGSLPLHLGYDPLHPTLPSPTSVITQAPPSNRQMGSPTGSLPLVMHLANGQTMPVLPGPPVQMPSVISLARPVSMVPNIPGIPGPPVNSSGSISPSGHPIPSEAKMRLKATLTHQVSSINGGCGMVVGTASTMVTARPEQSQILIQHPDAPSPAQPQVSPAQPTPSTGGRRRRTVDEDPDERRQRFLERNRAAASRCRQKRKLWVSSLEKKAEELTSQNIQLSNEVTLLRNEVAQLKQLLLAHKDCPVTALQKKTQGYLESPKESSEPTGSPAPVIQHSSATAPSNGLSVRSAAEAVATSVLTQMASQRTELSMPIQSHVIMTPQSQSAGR
# Chain of UniProt Q8WUW1 (Q8WUW1 whole entry, looked up): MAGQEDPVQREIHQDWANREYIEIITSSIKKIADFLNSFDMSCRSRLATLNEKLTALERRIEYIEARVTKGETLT
# Chain of UniProt Q9Y3D8 (Q9Y3D8 whole entry, looked up): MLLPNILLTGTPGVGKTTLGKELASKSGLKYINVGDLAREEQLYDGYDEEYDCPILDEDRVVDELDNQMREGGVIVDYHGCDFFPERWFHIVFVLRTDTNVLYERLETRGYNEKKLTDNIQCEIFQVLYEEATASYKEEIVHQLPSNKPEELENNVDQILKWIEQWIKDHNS
Target,log2 fold change [1],log2 fold change (filanesib),log2 fold change (zotarolimus),log2 fold change (idasanutlin),log2 fold change (alisertib),log2 fold change [2],log2 fold change (gefitinib),log2 fold change [3],log2 fold change (lapatinib),log2 fold change (pictilisib)
ARAF (UniProt P10398),0,-0.022,0.06,0.006,0.076,-0.274 (active),0.076,0.06,0.076,-0.175
ACOX3 (UniProt O15254),0.138,0.042,-0.037,0.074,0.555,-0.106,0.116,0.144,0.41,–
AK6 (UniProt Q9Y3D8),0.009,-0.052,0.003,0.012,-0.035,0.053,0.03,0.006,-0.049,-0.01
ANGEL1 (UniProt Q9UNK9),0.024,–,–,–,–,–,–,–,–,–
BPHL (UniProt Q86WA6),-0.118,-0.018,0.017,-0.007,0.004,0.081,0.049,-0.056,-0.033,0.033
B4GALT1 (UniProt P15291),-0.04,0.014,0.067,0,0.051,-0.037,0.022,0.021,0.042,0.128
AGPAT1 (UniProt Q99943),-0.004,0.001,-0.048,-0.059,-0.081,0.176,0.028,0.021,0.074,0.017
AUP1 (UniProt Q9Y679),-0.069,-0.269 (active),-0.014,-0.022,-0.013,-0.163,-0.034,0.022,-0.007,-0.059
AGO1 (UniProt Q9UL18),-0.107,-0.015,-0.069,0.009,0.05,-0.031,-0.119,-0.029,0.061,-0.002
AFG1L (UniProt Q8WV93),-0.17,-0.239,0.018,0.016,-0.065,-0.18,-0.012,0.107,0.041,–
ACSL5 isoform 3 (UniProt Q9ULC5),-0.023,-0.118,0.073,-0.148,-0.009,-0.259,0.068,0.074,0.074,0.065
AGAP3 isoform 4 (UniProt Q96P47),-0.051,0.24,-0.02,0.12,-0.073,0.079,0.28,-0.1,0.038,–
ACAD9 (UniProt Q9H845),-0.005,-0.069,-0.017,0.017,-0.012,0.03,0.016,0.083,-0.015,0.082
ACSM3 (UniProt Q53FZ2),0.134,-0.056,0.009,-0.017,-0.033,0.101,-0.034,0.028,-0.025,0.198
APAF1 (UniProt O14727),-0.023,-0.066,-0.03,-0.068,0.08,0.279,-0.163,0.09,0.369,-0.04
BRK1 isoform 2 (UniProt Q8WUW1),0.113,0.127,-0.049,0.031,-0.076,-0.07,0.05,-0.041,-0.032,0.018

Target,log2 fold change [1],log2 fold change (filanesib),log2 fold change (zotarolimus),log2 fold change (idasanutlin),log2 fold change (alisertib),log2 fold change [2],log2 fold change (gefitinib),log2 fold change [3],log2 fold change (lapatinib),log2 fold change (pictilisib)
AIFM2 (UniProt Q9BRQ8),-0.019,-0.025,0.097,-0.017,-0.078,0.023,0.096,0.061,0.135,0.121
AHSA1 (UniProt O95433),-0.029,-0.061,0.003,-0.064,-0.037,0.109,0.022,0.031,-0.02,-0.023
ATF7 isoform 6 (UniProt P17544),0.04,0.417,0.03,0.084,-0.007,-0.004,0.09,0.09,0.121,–
ATP2A3 isoform 2 (UniProt Q93084),-0.016,-0.118,-0.009,-0.027,-0.082,-0.004,-0.029,0.02,-0.002,0.027
ASH2L (UniProt Q9UBL3),0.019,0.044,0.096,0.021,-0.034,0.035,0.004,-0.014,-0.011,0.039
ATR (UniProt Q13535),-0.267 (active),0.019,0.057,-0.067,-0.05,0.031,0.019,0,0.039,0.112
BMP2K (UniProt Q9NSY1),0.032,-0.019,0.029,-0.092,0,0.055,0.024,0.111,0.01,0.102
ANAPC2 (UniProt Q9UJX6),0.026,-0.042,0.012,-0.047,-0.074,-0.038,-0.034,-0.004,0.059,0.015
BOP1 (UniProt Q14137),-0.059,0.161,0.054,0.077,-0.131,-0.085,0.017,-0.012,-0.034,0
ADD1 isoform 3 (UniProt P35611),0.071,0.013,-0.025,0.014,-0.059,-0.009,0.007,0.066,0.015,-0.004
ABHD16A (UniProt O95870),0.051,0.067,0.204,-0.042,-0.049,0.347 (active),0.158,-0.039,0.235,0.018
ATP12A isoform 2 (UniProt P54707),-0.034,-0.015,-0.015,0.016,-0.008,0.071,0.032,0.043,-0.074,0.1
APOB (UniProt P04114),0.034,-0.86 (active),-0.013,-0.039,0,-0.384,-0.129,0.164,-0.352,0.078
ATP7B (UniProt P35670),-0.02,0.087,-0.075,-0.233 (active),-0.02,-0.011,0.028,0.026,0.061,0.061
AP4S1 (UniProt Q9Y587),-0.039,0.029,0.126,-0.061,-0.098,-0.002,-0.083,0.036,-0.047,–
